Activity calls are given as the source filed them.
Legend:
[1] = system: Plasmodium falciparum Sir2 (PF13_0152, Sir2A); assay: pfSir2 binders on small-molecule microarrays, primary screen, biochemical, small-molecule microarray, 635 nm fluorescence (AID 1098); details: small-molecule microarray binding, fluorescence 635 nm; higher = more signal;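 further: score merges spot fluorescence intensity with its signal-to-noise ratio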
[2] = small-molecule microarray binders of probe aDKK1, primary screen, biochemical, biotinylated probe, 635/667 nm fluorescence (AID 1099); details: higher = more signal;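 further: score merges 667nm spot fluorescence with signal to noise across triplicate slides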
[3] = small-molecule microarray binders of probe aCHRDL2, primary screen, biochemical, biotinylated probe, 635/667 nm fluorescence (AID 1100); details: higher = more signal
[4] = splicing luciferase reporter signal modulators, primary screen, spliceosome inhibition project, cell-based, HEK293, splice +/- reporter (AID 1101); details: luminescence, 24 h, higher = more signal, called active from +8 up or from −8 down;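 further: HEK293 cells carrying a splicing-competent luciferase reporter gene; test concentration not given here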
[5] = biological target: Fibroblast growth factor 10 (Homo sapiens) (UniProt O15520); assay: FGF10 binders on small-molecule microarrays, primary screen, biochemical, small-molecule microarray, 635 nm fluorescence (AID 1102); details: FGF10 binding, fluorescence 635 nm, higher = more signal
[6] = system: glycogen synthase kinase-3 (GSK3A per assay name; protocol says GSK3B); assay: GSK3 binders on small-molecule microarrays, primary screen, biochemical, small-molecule microarray, 635 nm fluorescence, GSK3A (AID 1103); details: small-molecule microarray binding, fluorescence 635 nm; higher = more signal; further: the record names both GSK3A and GSK3B
[7] = biological target: Epidermal growth factor receptor (Homo sapiens) (UniProt P00533); assay: EGFR binders on small-molecule microarrays, primary screen, biochemical, small-molecule microarray, 635 nm fluorescence (AID 1104); details: EGFR binding, higher = more signal;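 further: score merges 667 nm emission intensity with spot signal to noise over triplicate slides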
[8] = biological target: Follistatin-related protein 3 (Homo sapiens) (UniProt O95633); assay: FSTL3 binders on small-molecule microarrays, primary screen, biochemical, small-molecule microarray, 635 nm fluorescence (AID 1105); details: FSTL3 binding, higher = more signal;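 further: score merges emission near 667 nm and signal to noise per printed spot across three slides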
[9] = biological target: Dickkopf-related protein 1 (Homo sapiens) (UniProt O94907); assay: DKK1 binders on small-molecule microarrays, primary screen, biochemical, small-molecule microarray, 635 nm fluorescence scan (AID 1106); details: DKK1 binding, higher = more signal;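 further: score merges emission near 667 nm with signal to noise over three replicate slides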
[10] = system: Inhibin beta A chain (activin A); assay: INHBA (activin A) binders on microarrays, primary screen, biochemical, small-molecule microarray, 635 nm fluorescence scan (AID 1107); details: small-molecule microarray binding, higher = more signal;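 further: mouse activin A protein probed at 4.33 µg/mL on printed slides; score merges bound-protein fluorescence near 667 nm with spot signal-to-noise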
[11] = system: Human papillomavirus type 1a protein E7 (residues 44-93); assay: HPV1a E7 fragment binders on microarrays, primary screen, biochemical, small-molecule microarray, residues 44-93, 635 nm fluorescence (AID 1108); details: small-molecule microarray binding, fluorescence 635 nm; higher = more signal;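 further: E7 fragment applied at 1 µg/mL in TBST for 1 h at 4 C; score combines spot fluorescence with its signal to noise ratio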
[12] = modulators of HCV replicon luciferase signal, primary screen, HCV replication inhibitor project, Huh7 cells, luciferase reporter (AID 1109); details: 48 h, higher = more signal;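 further: huh7 hepatoma cells harbouring a luciferase neomycin HCV replicon reporter; luciferase luminescence as measure of HCV replicon replication; test concentration not given here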
[13] = biological target: Left-right determination factor 2 (Homo sapiens) (UniProt O00292); assay: LEFTY2 binders on small-molecule microarrays, primary screen, biochemical, small-molecule microarray, 635 nm fluorescence scan (AID 1110); details: LEFTY2 binding, higher = more signal
[14] = biological target: Calmodulin-1 (Homo sapiens) (UniProt P0DP23); assay: CALM1 binders on microarrays, EGTA buffer, profiling panel, biochemical, small-molecule microarray, Cy5-labelled CALM1 (AID 1111); details: Cy5-CALM1 binding fluorescence, higher = more signal;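 further: labelled calmodulin applied in Tris saline Tween buffer holding calcium plus EGTA and DTT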
[15] = biological target: Calmodulin-1 (Homo sapiens) (UniProt P0DP23); assay: calcium-bound CALM1 binders on microarrays, profiling panel, artefact control for SMM control-protein annotation, biochemical, small-molecule microarray, Cy5-labelled CALM1, plus calcium (AID 1112); details: Cy5-CALM1 binding fluorescence, higher = more signal;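 further: score merges spot fluorescence with signal to noise from triplicate slides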
[16] = small-molecule microarray binders of probe aWnt5a, primary screen, biochemical, biotinylated probe, 635/667 nm fluorescence (AID 1113); details: higher = more signal;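 further: score merges 667 nm fluorescence intensity with signal-to-noise per printed feature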
[17] = small-molecule microarray binders of probe aShh, primary screen, biochemical, biotinylated probe, 635/667 nm fluorescence (AID 1114); details: higher = more signal;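 further: probe is biotin-labelled aShh protein from a stem cell growth factor screen; measures binding of labelled protein to compounds printed on the slide; score merges feature fluorescence at 667 nm with signal-to-noise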
[18] = small-molecule microarray binders of probe aNog, primary screen, biochemical, biotinylated probe, 635/667 nm fluorescence (AID 1115); details: higher = more signal;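 further: probe is biotinylated aNog protein used at 0.15 µg/mL for 1 h at 4 C; z-score combines 667 nm fluorescence of each spot with its signal to noise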
[19] = biological target: Torsin-1A-interacting protein 1 (Homo sapiens) (UniProt Q5JTV8); assay: LAP1 binders from COS7 cell lysate, primary screen, small-molecule microarray, 635/667 nm fluorescence (AID 1116); details: COS7-hLAP1 lysate binding, 635 nm fluorescence, higher = more signal
[20] = biological target: Alpha-bungarotoxin (Bungarus multicinctus) (UniProt P60615); assay: alpha-bungarotoxin binders on microarray, profiling panel, artefact control for SMM control protein annotation, biochemical, small-molecule microarray, Alexa647 label, 635/667 nm fluorescence (AID 1117); details: alpha-BTX-A647 binding fluorescence, higher = more signal
Alpha-bungarotoxin (Bungarus multicinctus), sequence (P60615 whole entry, looked up): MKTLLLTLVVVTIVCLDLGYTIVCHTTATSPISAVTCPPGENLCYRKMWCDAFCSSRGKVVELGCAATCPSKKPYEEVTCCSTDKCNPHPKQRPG

Dickkopf-related protein 1 (Homo sapiens), sequence (O94907 whole entry, looked up): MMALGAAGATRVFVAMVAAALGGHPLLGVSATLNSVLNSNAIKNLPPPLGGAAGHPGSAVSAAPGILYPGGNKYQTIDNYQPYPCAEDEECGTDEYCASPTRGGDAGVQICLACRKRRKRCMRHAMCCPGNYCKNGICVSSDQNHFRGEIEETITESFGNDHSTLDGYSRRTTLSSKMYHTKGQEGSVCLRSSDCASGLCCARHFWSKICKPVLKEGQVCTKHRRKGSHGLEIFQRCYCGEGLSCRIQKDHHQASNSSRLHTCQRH
Torsin-1A-interacting protein 1 (Homo sapiens), sequence (Q5JTV8 whole entry, looked up): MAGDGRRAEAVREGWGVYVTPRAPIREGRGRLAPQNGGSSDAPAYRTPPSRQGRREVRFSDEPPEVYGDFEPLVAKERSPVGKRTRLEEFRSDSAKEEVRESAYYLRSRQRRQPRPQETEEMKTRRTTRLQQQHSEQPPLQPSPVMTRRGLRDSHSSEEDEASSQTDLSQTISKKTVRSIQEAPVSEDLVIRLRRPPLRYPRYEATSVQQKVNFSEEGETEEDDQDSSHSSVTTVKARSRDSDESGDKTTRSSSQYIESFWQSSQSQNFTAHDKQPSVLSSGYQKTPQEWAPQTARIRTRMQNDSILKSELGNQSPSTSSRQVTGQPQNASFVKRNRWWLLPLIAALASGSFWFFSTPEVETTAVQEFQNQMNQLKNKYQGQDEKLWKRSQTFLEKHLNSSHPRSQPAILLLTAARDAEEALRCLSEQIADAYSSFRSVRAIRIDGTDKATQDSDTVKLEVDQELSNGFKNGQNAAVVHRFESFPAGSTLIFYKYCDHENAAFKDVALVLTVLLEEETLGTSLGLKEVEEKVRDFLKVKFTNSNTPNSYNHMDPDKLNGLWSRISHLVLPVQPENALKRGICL
Epidermal growth factor receptor (Homo sapiens), sequence (P00533 whole entry, looked up): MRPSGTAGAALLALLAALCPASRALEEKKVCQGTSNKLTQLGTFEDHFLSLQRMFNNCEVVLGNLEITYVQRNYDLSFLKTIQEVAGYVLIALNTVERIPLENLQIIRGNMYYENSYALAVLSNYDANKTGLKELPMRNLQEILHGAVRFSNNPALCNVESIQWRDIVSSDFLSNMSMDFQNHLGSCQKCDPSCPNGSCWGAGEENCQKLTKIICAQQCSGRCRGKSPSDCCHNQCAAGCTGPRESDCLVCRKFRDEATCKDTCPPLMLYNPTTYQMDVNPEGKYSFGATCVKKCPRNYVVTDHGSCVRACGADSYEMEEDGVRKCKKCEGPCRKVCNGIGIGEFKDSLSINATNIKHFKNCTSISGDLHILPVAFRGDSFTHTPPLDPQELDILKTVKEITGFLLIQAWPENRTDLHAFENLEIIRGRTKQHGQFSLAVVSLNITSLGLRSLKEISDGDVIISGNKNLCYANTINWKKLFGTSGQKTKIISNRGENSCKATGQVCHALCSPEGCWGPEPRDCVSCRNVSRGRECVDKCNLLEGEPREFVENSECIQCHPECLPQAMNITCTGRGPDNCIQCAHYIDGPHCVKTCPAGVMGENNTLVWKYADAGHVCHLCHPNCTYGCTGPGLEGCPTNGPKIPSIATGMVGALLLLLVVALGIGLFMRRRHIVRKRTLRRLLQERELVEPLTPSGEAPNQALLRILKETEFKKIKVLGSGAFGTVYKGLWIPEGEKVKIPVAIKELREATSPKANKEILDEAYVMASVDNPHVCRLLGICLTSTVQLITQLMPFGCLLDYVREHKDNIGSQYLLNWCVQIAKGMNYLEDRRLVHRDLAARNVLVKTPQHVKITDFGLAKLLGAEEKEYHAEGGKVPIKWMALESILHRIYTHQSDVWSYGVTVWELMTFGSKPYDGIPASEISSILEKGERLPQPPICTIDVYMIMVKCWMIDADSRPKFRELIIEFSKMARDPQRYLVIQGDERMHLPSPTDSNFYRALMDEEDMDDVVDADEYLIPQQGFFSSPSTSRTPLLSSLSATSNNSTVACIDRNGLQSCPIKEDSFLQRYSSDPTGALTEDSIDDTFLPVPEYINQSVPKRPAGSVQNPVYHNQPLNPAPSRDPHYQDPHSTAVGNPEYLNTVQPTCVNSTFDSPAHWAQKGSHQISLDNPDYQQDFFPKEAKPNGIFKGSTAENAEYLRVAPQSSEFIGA
Follistatin-related protein 3 (Homo sapiens), sequence (O95633 whole entry, looked up): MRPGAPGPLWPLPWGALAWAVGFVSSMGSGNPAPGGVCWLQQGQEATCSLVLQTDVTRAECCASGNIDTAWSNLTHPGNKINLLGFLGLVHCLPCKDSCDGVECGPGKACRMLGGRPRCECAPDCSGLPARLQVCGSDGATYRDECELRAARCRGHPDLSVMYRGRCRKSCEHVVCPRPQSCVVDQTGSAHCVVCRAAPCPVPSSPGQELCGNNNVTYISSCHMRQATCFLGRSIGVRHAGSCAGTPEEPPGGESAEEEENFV
Fibroblast growth factor 10 (Homo sapiens), sequence (O15520 whole entry, looked up): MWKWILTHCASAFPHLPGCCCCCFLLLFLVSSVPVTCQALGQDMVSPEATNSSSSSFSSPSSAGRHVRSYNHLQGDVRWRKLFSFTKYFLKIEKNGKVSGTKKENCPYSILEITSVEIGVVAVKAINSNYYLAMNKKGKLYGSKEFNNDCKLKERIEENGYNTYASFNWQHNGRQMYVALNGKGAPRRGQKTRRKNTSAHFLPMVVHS
Left-right determination factor 2 (Homo sapiens), sequence (O00292 whole entry, looked up): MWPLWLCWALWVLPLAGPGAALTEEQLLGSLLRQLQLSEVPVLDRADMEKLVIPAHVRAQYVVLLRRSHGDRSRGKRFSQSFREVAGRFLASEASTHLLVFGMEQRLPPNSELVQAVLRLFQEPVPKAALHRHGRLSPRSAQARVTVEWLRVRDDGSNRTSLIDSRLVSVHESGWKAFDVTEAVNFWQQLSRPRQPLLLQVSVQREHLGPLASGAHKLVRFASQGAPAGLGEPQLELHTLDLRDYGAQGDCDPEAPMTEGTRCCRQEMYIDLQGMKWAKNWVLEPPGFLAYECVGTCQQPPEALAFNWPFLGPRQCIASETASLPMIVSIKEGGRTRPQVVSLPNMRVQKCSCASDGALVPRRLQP

Compound | composite z-score [1] | composite z-score [2] | composite z-score [3] | z-score [4] | composite z-score [5] | composite z-score [6] | composite z-score [7] | composite z-score [8] | composite z-score [9] | composite z-score [10] | composite z-score [11] | z-score [12] | composite z-score [13] | composite z-score [14] | composite z-score [15] | composite z-score [16] | composite z-score [17] | composite z-score [18] | composite z-score [19] | composite z-score [20]
COC(=O)C1=CC(CCCO)=CC(c2ccc(CN3CCCC3)cc2)N(Cc2sc3ccccc3c2Cl)C=C1C(=O)OC (stereo not given) | 1.81 | 0.81 | 1.05 | -0.855 (inactive) | 1.37 | 1.32 | 0.526 | 0.708 | 0.227 | 0.375 | 1.34 | -0.574 | 1.17 | 2.96 | 1.22 | 0.0625 | 0.661 | 2.08 | 3.75 | 3.77
C[N+](C)(C)CCCCCCNC(=O)[C@H]1C[C@H]2C(=O)NCC(=O)N2[C@H]1c1cccc(OCCO)c1 | 1.75 | -0.149 | 0.0218 | -0.34 (inactive) | 0.439 | 0.548 | 0.228 | 0.969 | 1.28 | 0.169 | 0.626 | 0.643 | 1.5 | -0.748 | -0.95 | -0.096 | -0.311 | -0.231 | 0.509 | 0.355
Cc1ccc(S[C@]2(C(=O)NC3CC3)CC(=O)N(Cc3cc(C(F)(F)F)cc(C(F)(F)F)c3)[C@@H]2c2ccc(CO)cc2I)cc1 | 1.8 | 0.679 | -0.525 | 0.0986 (inactive) | 0.126 | 0.322 | -0.141 | 0.484 | -0.0211 | 1.15 | 0.769 | -1.67 | -0.175 | 0.102 | -0.213 | 0.472 | -0.19 | 1.65 | 0.0541 | 0.665
Cc1c(NC(=O)/C(C#N)=C/c2ccc(Cl)cc2)c(=O)n(-c2ccccc2)n1C | 0.878 | -0.115 | 0.1 | -0.0648 (inactive) | 0.938 | 0.0624 | 0.324 | 0.371 | 0.101 | 0.311 | -0.648 | -0.871 | 0.119 | 1.14 | 0.629 | -0.0869 | -0.0503 | 0.486 | 1.58 | 0.766
CCCCCN1CC=CC23O[C@@H]4C=CCOC(=O)[C@@H]4[C@H]2C(=O)N(CCCCCO)[C@@H]3C1=O (stereo not given in full) | 1.37 | -0.181 | 0.398 | -0.522 (inactive) | -0.893 | -1.15 | -0.728 | -0.52 | -0.63 | 0.676 | -0.678 | -0.0591 | -1.19 | -0.511 | -0.177 | -0.209 | -0.0035 | -0.223 | 0.229 | -0.724
O=C1C2C=CC(C(O)c3cccc(O)c3)N(Nc3ccccc3F)C2C(=O)N1c1ccccc1 (stereo not given) | 1.86 | -0.143 | 0.247 | -3.1 (inactive) | -0.177 | -0.127 | -0.175 | 0.338 | -0.128 | 0.452 | 0.623 | -2.21 | -0.31 | -0.325 | -0.607 | -0.0425 | 0.656 | -0.261 | -0.165 | -0.234
